{"source": "paper PMC5540273", "about": "(PLoS ONE, 2017);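 further: KINOMEscan kinase panel screen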", "conditions_in_all_cases": "concentration: 1 μM,replicates: in singlicate; n = 1", "key": {"[1]": {"test_system": "PLK2"}, "[2]": {"test_system": "PLK3"}, "[3]": {"test_system": "PLK4"}, "[4]": {"test_system": "PRKCD"}, "[5]": {"test_system": "PRKCE"}, "[6]": {"test_system": "PRKCH"}, "[7]": {"test_system": "PRKCI"}, "[8]": {"test_system": "PRKCQ"}, "[9]": {"test_system": "PRKD1"}, "[10]": {"test_system": "PRKD2"}}}
{"smiles": "CSc1nccc(-c2c(-c3ccc(F)cc3)ncn2CCCN2CCOCC2)n1.Cl", "note": "[SB-217146]", "values": [{"measurement": "%Inh", "setting": "[1]", "value": 28, "unit": "%"}, {"measurement": "%Inh", "setting": "[2]", "value": 44, "unit": "%"}, {"measurement": "%Inh", "setting": "[3]", "value": 5, "unit": "%"}, {"measurement": "%Inh", "setting": "[4]", "value": 8, "unit": "%"}, {"measurement": "%Inh", "setting": "[5]", "value": 38, "unit": "%"}, {"measurement": "%Inh", "setting": "[6]", "value": 0, "unit": "%"}, {"measurement": "%Inh", "setting": "[7]", "value": 14, "unit": "%"}, {"measurement": "%Inh", "setting": "[8]", "value": 0, "unit": "%"}, {"measurement": "%Inh", "setting": "[9]", "value": 0, "unit": "%"}, {"measurement": "%Inh", "setting": "[10]", "value": 1, "unit": "%"}]}
{"smiles": "CS(=O)(=O)Nc1ccc(-c2ccnc3[nH]ccc23)cc1", "note": "[GSK993273]", "values": [{"measurement": "%Inh", "setting": "[1]", "value": 0, "unit": "%"}, {"measurement": "%Inh", "setting": "[2]", "value": 0, "unit": "%"}, {"measurement": "%Inh", "setting": "[3]", "value": 21, "unit": "%"}, {"measurement": "%Inh", "setting": "[4]", "value": 42, "unit": "%"}, {"measurement": "%Inh", "setting": "[5]", "value": 64, "unit": "%"}, {"measurement": "%Inh", "setting": "[6]", "value": 49, "unit": "%"}, {"measurement": "%Inh", "setting": "[7]", "value": 26, "unit": "%"}, {"measurement": "%Inh", "setting": "[8]", "value": 57, "unit": "%"}, {"measurement": "%Inh", "setting": "[9]", "value": 0, "unit": "%"}, {"measurement": "%Inh", "setting": "[10]", "value": 0, "unit": "%"}]}
{"smiles": "CC(=O)Nc1ccc(-c2cc3ncnc(SCC(=O)O)c3s2)cc1", "values": [{"measurement": "%Inh", "setting": "[1]", "value": 15, "unit": "%"}, {"measurement": "%Inh", "setting": "[2]", "value": 7, "unit": "%"}, {"measurement": "%Inh", "setting": "[3]", "value": 47, "unit": "%"}, {"measurement": "%Inh", "setting": "[4]", "value": 22, "unit": "%"}, {"measurement": "%Inh", "setting": "[5]", "value": 10, "unit": "%"}, {"measurement": "%Inh", "setting": "[6]", "value": 1, "unit": "%"}, {"measurement": "%Inh", "setting": "[7]", "value": 0, "unit": "%"}, {"measurement": "%Inh", "setting": "[8]", "value": 18, "unit": "%"}, {"measurement": "%Inh", "setting": "[9]", "value": 22, "unit": "%"}, {"measurement": "%Inh", "setting": "[10]", "value": 0, "unit": "%"}]}
{"smiles": "COc1cccc(OC)c1C(=O)Nc1cccc(-c2nn3ccccc3c2-c2ccnc(Nc3cccc(F)c3)n2)c1", "note": "[GSK361065]", "values": [{"measurement": "%Inh", "setting": "[1]", "value": 10, "unit": "%"}, {"measurement": "%Inh", "setting": "[2]", "value": 0, "unit": "%"}, {"measurement": "%Inh", "setting": "[3]", "value": 16, "unit": "%"}, {"measurement": "%Inh", "setting": "[4]", "value": 26, "unit": "%"}, {"measurement": "%Inh", "setting": "[5]", "value": 14, "unit": "%"}, {"measurement": "%Inh", "setting": "[6]", "value": 11, "unit": "%"}, {"measurement": "%Inh", "setting": "[7]", "value": 21, "unit": "%"}, {"measurement": "%Inh", "setting": "[8]", "value": 17, "unit": "%"}, {"measurement": "%Inh", "setting": "[9]", "value": 17, "unit": "%"}, {"measurement": "%Inh", "setting": "[10]", "value": 1, "unit": "%"}]}
{"smiles": "Cc1cccc2c(-c3ccncc3)c(-c3ccc(F)cc3)nn12.Cl", "note": "[GW461487]", "values": [{"measurement": "%Inh", "setting": "[1]", "value": 0, "unit": "%"}, {"measurement": "%Inh", "setting": "[2]", "value": 0, "unit": "%"}, {"measurement": "%Inh", "setting": "[3]", "value": 0, "unit": "%"}, {"measurement": "%Inh", "setting": "[4]", "value": 3, "unit": "%"}, {"measurement": "%Inh", "setting": "[5]", "value": 10, "unit": "%"}, {"measurement": "%Inh", "setting": "[6]", "value": 0, "unit": "%"}, {"measurement": "%Inh", "setting": "[7]", "value": 23, "unit": "%"}, {"measurement": "%Inh", "setting": "[8]", "value": 0, "unit": "%"}, {"measurement": "%Inh", "setting": "[9]", "value": 2, "unit": "%"}, {"measurement": "%Inh", "setting": "[10]", "value": 36, "unit": "%"}]}
{"smiles": "COc1cc2nccc(Nc3ccc(Oc4ccccc4)cc3)c2cc1OC.Cl", "note": "[GI261656]", "values": [{"measurement": "%Inh", "setting": "[1]", "value": 0, "unit": "%"}, {"measurement": "%Inh", "setting": "[2]", "value": 0, "unit": "%"}, {"measurement": "%Inh", "setting": "[3]", "value": 15, "unit": "%"}, {"measurement": "%Inh", "setting": "[4]", "value": 0, "unit": "%"}, {"measurement": "%Inh", "setting": "[5]", "value": 0, "unit": "%"}, {"measurement": "%Inh", "setting": "[6]", "value": 1, "unit": "%"}, {"measurement": "%Inh", "setting": "[7]", "value": 0, "unit": "%"}, {"measurement": "%Inh", "setting": "[8]", "value": 0, "unit": "%"}, {"measurement": "%Inh", "setting": "[9]", "value": 0, "unit": "%"}, {"measurement": "%Inh", "setting": "[10]", "value": 0, "unit": "%"}]}
{"smiles": "Cl.c1ccc(Oc2ccc(Nc3ccnc4cc(-c5ccc(CN6CCNCC6)o5)ccc34)cc2)nc1", "note": "[GW567142]", "values": [{"measurement": "%Inh", "setting": "[1]", "value": 0, "unit": "%"}, {"measurement": "%Inh", "setting": "[2]", "value": 0, "unit": "%"}, {"measurement": "%Inh", "setting": "[3]", "value": 16, "unit": "%"}, {"measurement": "%Inh", "setting": "[4]", "value": 0, "unit": "%"}, {"measurement": "%Inh", "setting": "[5]", "value": 0, "unit": "%"}, {"measurement": "%Inh", "setting": "[6]", "value": 0, "unit": "%"}, {"measurement": "%Inh", "setting": "[7]", "value": 20, "unit": "%"}, {"measurement": "%Inh", "setting": "[8]", "value": 0, "unit": "%"}, {"measurement": "%Inh", "setting": "[9]", "value": 24, "unit": "%"}, {"measurement": "%Inh", "setting": "[10]", "value": 3, "unit": "%"}]}
